# Where “and” joins values, the source holds several entries; their conditions need not be identical. Identical values can stand only once. Counter-ions that a name gives are not always drawn.
# Tests used:
# Assay in all cases: cell viability relative to vehicle control; higher = less cytotoxic
# Conditions in all cases: 10 µM
# K562 = system: K562
# Procedure, shortened: (§1)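 Mutant clones made by CRISPR editing and their isogenic wild-type counterparts, from four leukaemia lines, were exposed to a single 10 µM dose of each library compound for 48 h. The supernatant was then removed and CellTiter-Glo luminescence was read. Viability was reported as percent of the on-plate vehicle control.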
# MARIMO = system: MARIMO
# Procedure, shortened: as §1
# MOLM14 = system: MOLM14
# Procedure, shortened: as §1
# OCI-AML2 = system: OCI-AML2
# Procedure, shortened: as §1
Compound,cell viability (K562; SRSF2 genotype: SRSF2 P95H/wt),cell viability (K562; SRSF2 genotype: SRSF2 wt/wt),cell viability (MARIMO; SRSF2 genotype: SRSF2 P95H/wt),cell viability (MARIMO; SRSF2 genotype: SRSF2 wt/wt),cell viability (MOLM14; SRSF2 genotype: SRSF2 P95H/wt),cell viability (MOLM14; SRSF2 genotype: SRSF2 wt/wt),cell viability (OCI-AML2; SRSF2 genotype: P95H/wt),cell viability (OCI-AML2; SRSF2 genotype: wt/wt)
C=C[C@]1(C)C[C@@H](OC(=O)CS[C@@H]2C[C@H]3CC[C@@H](C2)N3C)[C@]2(C)[C@H](C)CC[C@]3(CCC(=O)[C@H]32)[C@@H](C)[C@@H]1O [Retapamulin],81.2% and 79.9%,84%,85.6%,84.6%,87.6%,84.5%,75.8%,84%
CCCCCCC=CCCCCCCCc1cccc(O)c1C(=O)O [Ginkgolic Acid],103% and 101%,104%,108%,110%,109%,107%,100%,106%
O=S(=O)(NCCNCC=Cc1ccc(Br)cc1)c1cccc2cnccc12,77.6% and 78%,75.8%,61.2%,69.1%,43.2%,50%,38.7%,43.2%
O=C(NCCO[N+](=O)[O-])c1cccnc1 [Nicorandil (Ikorel)],101% and 99.9%,108%,108%,108%,93.4%,99.1%,82.1%,94%
CCc1nc(C(N)=O)c(Nc2ccc(N3CCC(N4CCN(C)CC4)CC3)c(OC)c2)nc1NC1CCOCC1 [Gilteritinib (ASP2215)],89% and 85.7%,91.4%,40.9%,40.6%,4.58%,8.89%,14.3%,21.3%
C/C=C(/C)C(=O)O[C@H]1c2cc(OC)c(OC)c(OC)c2-c2c(cc3c(c2OC)OCO3)C[C@H](C)[C@]1(C)O [Schisantherin B],98.1% and 96.8%,93.7%,93%,94.1%,82.8%,92.6%,97.1%,97%
NC[C@@](O)(c1ccc(Cl)cc1)c1ccc(-c2cn[nH]c2)cc1,34.7% and 19.4%,13%,52.9%,56.4%,29.3%,25.6%,13.8%,17.4%
Cc1c[nH]c2nc(Nc3ccc(N4CCN(C)CC4)c(F)c3)nc(-c3cccc(CC#N)c3)c12,11.7% and 1.85%,4.64%,4.43%,2.84%,0.86%,0.46%,0.41%,4.1%
O=C1Cc2c([nH]c3ccc(Br)cc23)-c2ncccc2N1 [1-Azakenpaullone],109% and 116%,104%,122%,127%,128%,122%,153%,148%
CCCc1nc(C)c2c(=O)[nH]c(-c3cc(S(=O)(=O)N4CCN(CC)CC4)ccc3OCC)nn12 [Vardenafil Hydrochloride Trihydrate (Vivanza],99.1% and 107%,97.1%,110%,108%,105%,106%,135%,115%
Nc1ccc(S(=O)(=O)Nc2ncccn2)cc1 [Sodium sulfadiazine],98.3% and 99.1%,102%,106%,97.4%,98.1%,102%,109%,96.8%
